This note sets out measurements from ChEMBL document CHEMBL3988442, “University of Dundee, Small-Polar-MMV Screening Library” (2021).

In all, about 53,000 compounds went through this assay and about 900 (1.7%) showed an effect of 50% or more. For the sample, strong results were picked, then their nearest neighbours and some compounds at random.

The assay relates to Mycobacterium tuberculosis. Kind of assay: Cornell - Phenotypic assay to identify agents that inhibit growth of Mycobacterium tuberculosis. It counts as functional. More on the design: scale not given: direction of the effect not stated beside the values. As to conditions: 10 mM as filed; unlikely as a test dose.
For `CCOCC(=O)N1CCC(CSCc2ccco2)CC1`, the “Percent Effect” value is reported as 34.18%.
Regarding `Cc1cc(C)n(C2CCN(c3ncnc4sc5c(c34)CCNC5)C2)n1` (configuration not stated), the “Percent Effect” value is 11.06%.
`Cc1nc(CN2CCc3nc(NC(C)C)nc(C)c3C2)cs1`: the “Percent Effect” value was 38.07%.
On to `O=C(O)CCCN1C[C@@H](c2ccccc2F)[C@@]2(CCCCC(=O)N2)C1`, for which the “Percent Effect” value is 43.05%.
Take `Cc1ccccc1CN1CCCN(S(=O)(=O)N(C)C2CCCCC2)CC1`: the “Percent Effect” value was determined as 58.2%.
In the case of `O=C(Cc1cccc(Cl)c1)N[C@@H]1CCNC[C@H]1O` it was 2.906%; in that of `Oc1nc(N2CCOCC2)nc2c1CCN(Cc1cccc(F)c1)CC2`, -50.2%; in that of `Cc1noc(C)c1CNC(=O)Nc1ccc(N2CCOC2=O)cc1`, -58.42%.
As to `CCN(Cc1ccccc1)S(=O)(=O)C1CCS(=O)(=O)CC1`, the “Percent Effect” value was 11.98%.
Turning to `NCc1n[nH]c(=O)n1-c1cccc(Cl)c1Cl`, the “Percent Effect” value is -49.88%.
As for `Oc1ccc(N2CCN(Cc3cc4c(cc3Br)OCCO4)CC2)cc1`, the “Percent Effect” value is 104.9%.
Regarding `CCCC(NC(=O)c1cscc1C)c1nnn[nH]1` (configuration not stated), the “Percent Effect” value is listed as -31.84%.
As to `Cc1ccc(Br)cc1NC(=O)NCC(O)CO` (configuration not stated), the “Percent Effect” value is recorded as -28.33%.
In the case of `CN1CCCC(c2cncc(-c3cccc(C(F)(F)F)c3)n2)C1` (configuration not stated) it was 51.88%; in that of `C[C@H](NC(=O)OC(C)(C)C)c1nnc(S(=O)(=O)Cc2cccc(F)c2)o1`, -26.24%.
The figure for `CCCn1c(C)c(CC(=O)N[C@H](C)C(=O)OC)c2c1CC(C)(C)CC2=O` is 46.36%; for `Cc1cnn(C2CN(Cc3nc4cc(Cl)ccc4n3C)C2)c1` it is 63.15%.
On to `COc1cccc([C@@H]2N[C@H](c3nccs3)Cc3ccsc32)c1OC`, for which the “Percent Effect” value came out at 50.54%.
On to `Cc1cccc(OCC(O)CNCc2c(C)nn(C)c2N(C)C)c1` (configuration not stated), for which the “Percent Effect” value is given as 33.74%.
On to `O=C(O)c1ccccc1-c1cnc(CNC(=O)C2CCOCC2)nc1`, for which the “Percent Effect” value came to -26.12%.
`O=C(Nc1ccccc1)c1ccc(NCc2nccs2)nn1`: the “Percent Effect” value was 40.64%.
Regarding `CCC(CN1CCCC1)n1cncc1-c1cnn(Cc2ccccc2)c1.Cl` (configuration not stated), the “Percent Effect” value is given as 36.43%.
Take `COc1cccc(-c2noc3c2CN(c2nc(C)ncc2C)CC3)c1`: the “Percent Effect” value is 77.03%.
For the molecule `NCCc1nc(N(Cc2cncs2)C2CC2)c2ccccc2n1`, the “Percent Effect” value is reported as -19.06%.
Take `O=C(NCCNc1cc(-n2cccc2)ncn1)c1cccs1`: the “Percent Effect” value worked out at 57.48%.
The figure for `Cc1cnc(-c2nc(O)c3c(n2)CN(C(=O)C2CCCC2)CC3)cn1` is -5.983%.
As to `CCN(Cc1nc(Cc2ccccc2)no1)C1CC1`, the “Percent Effect” value is reported as -4.646%.
For the molecule `Cc1noc(C(C)NC(=O)[C@@H](C)NC(=O)OC(C)(C)C)n1` (some centres not stated), the “Percent Effect” value is listed as 27%.
In the case of `Cc1noc(C)c1C(=O)N[C@@H]1CCC[C@@H](Oc2ccccc2)[C@@H]1O`, the “Percent Effect” value is on record as 50.47%.
Turning to `CCC(O)CN1CCN(C(=O)c2ccc(Cn3cccc3)cc2)CC1` (configuration not stated), the “Percent Effect” value is listed as -35.22%.
Turning to `Fc1ccc(C2CCCN2Cc2nnnn2C2CC2)cc1` (configuration not stated), the “Percent Effect” value is -22.59%.
In the case of `CO[C@H]1CN(c2ccccc2)S(=O)(=O)[C@@]12CCN(Cc1ccccc1)C2` it was 6.335%.
In the case of `COC(=O)c1ccccc1S(=O)(=O)NC(=O)c1cccc2c1OCCO2` it was -3.436%; in that of `O=C(O)c1cc(-c2ccn(CC3CC3)n2)n2ccccc12`, 99.83%.
On to `Cc1nn(C)c(C)c1S(=O)(=O)NCCn1ccc(-c2cccs2)n1`, for which the “Percent Effect” value was -2.587%.
In the case of `CNC(=O)Cn1c(-c2ccco2)nn(-c2ccccc2OC)c1=O` it was -0.5787%; in that of `O=C(c1cc(-c2cccs2)on1)N1CCCCC1Cn1cccn1` (configuration not stated), 6.3%.
For the molecule `CC(C)n1ccc(-c2cc(C(=O)N3CCCC3)c3ccccn23)n1`, the “Percent Effect” value is on record as 40.75%.
With `CCN(Cc1cccc(C)c1)Cn1nc(C)c2c(C)onc2c1=O`, the “Percent Effect” value was -12.96%.
Regarding `O=C(NCC1(O)COCCN(Cc2cccc(O)c2)C1)c1ccccn1` (configuration not stated), the “Percent Effect” value was -47.38%.
As to `CN(C)CC(=O)N1CCC2(CCc3cc(-c4cccnc4)ccc32)CC1.O=C(O)C(F)(F)F.O=C(O)C(F)(F)F`, the “Percent Effect” value is 11.92%.
The figure for `Cc1cs/c(=N\C(=O)c2c3c(nc4onc(C)c24)CCC3)[nH]1` is 37.19%; for `CNC(=O)[C@@H]1CN(C(=O)C2CCC2)C[C@H]1c1ccnc(N2CCCC2)n1.Cl` it is 54.39%.
As for `CCOc1ccccc1CCC(=O)Nc1c(C)nn(C)c1C`, the “Percent Effect” value is listed as -20.08%.
For the molecule `CC(C)(C)OC(=O)N1CCCc2ccc(NCc3ncc[nH]3)cc21`, the “Percent Effect” value amounted to -12.48%.
Take `Cc1cc(NC(=O)NCc2nncn2C)ccc1OC(C)C`: the “Percent Effect” value is -0.4289%.
The figure for `CCCNC(=O)C(C)n1nc(-c2ccc(C)o2)cc(N)c1=O` (configuration not stated) is 66.1%; for `CN(C)c1cccc(CNC(=O)Nc2ccc3[nH]nnc3c2)n1` it is 45.79%; for `Cc1nc(N(C)C)cc(C2(C)CCCNC2)n1` (configuration not stated) it is 54.11%.
Consider `Cc1nn(C)c(N(C)C)c1CNC(C)Cc1c(F)cccc1F` (configuration not stated), for which the “Percent Effect” value was 29.42%.
With `Fc1cccc2[nH]c(CN3CCn4c(nnc4C4CC4)C3)nc12`, the “Percent Effect” value is reported as -6.1%.
On to `NC1(CN2CCCCC2)CCCCC1`, for which the “Percent Effect” value is reported as -23.07%.
As for `Cc1nn(C)c(N(C)C)c1CNCc1ccnn1C`, the “Percent Effect” value was determined as 46.97%.
In the case of `O=C(Cc1ccn[nH]1)Nc1cncc(Br)c1O`, the “Percent Effect” value is recorded as 104.6%.
For `Fc1cnc(N2CCOC3(CCN(Cc4cccs4)CC3)C2)nc1.O=C(O)C(F)(F)F.O=C(O)C(F)(F)F`, the “Percent Effect” value was 5.693%.
For `CN(C)C(=O)[C@@H]1CCO[C@@H]2CCN(Cc3ccc4c(c3)OCO4)C[C@@H]21.O=C(O)C(F)(F)F`, the “Percent Effect” value was found to be -46.82%.
`N#Cc1ncn(CCC(=O)Nc2ccc(F)c(F)c2)n1`: the “Percent Effect” value was 34.8%.
In the case of `CC(CC(=O)NS(C)(=O)=O)C1CCCCC1` (configuration not stated) it was -16.66%; in that of `Cc1noc(Cl)c1CCC(=O)N1CCCCC1Cn1cccn1` (configuration not stated), -3.884%.
As for `CCc1nnc(CN(C)c2nccc(CCC(F)(F)F)n2)o1`, the “Percent Effect” value is listed as 6.8%.
For the molecule `CCc1cc(NC2CCOCC2)n2nc(C)c(C)c2n1`, the “Percent Effect” value is listed as 14.02%.
Regarding `Cc1nc(C(C)N2Cc3ncccc3C2=O)cs1` (configuration not stated), the “Percent Effect” value is on record as 12.56%.
For the molecule `CC1CCCN(C(=O)c2ccc(-c3ccco3)o2)C1` (configuration not stated), the “Percent Effect” value is reported as 79.8%.
Take `CCC(C)Oc1ccc(CNCCNC(C)=O)cc1OC` (configuration not stated): the “Percent Effect” value came out at -42.04%.
On to `COc1ccccc1C(=O)N1CCOC2(CCCN(C(C)=O)C2)C1` (configuration not stated), for which the “Percent Effect” value was 23.26%.
For `Cc1nc(CNCC2CCCN2c2cccnn2)oc1C` (configuration not stated), the “Percent Effect” value stood at 5.973%.
On to `CCCc1nc(CN(CCO)Cc2cc(Br)ccc2F)no1`, for which the “Percent Effect” value is 55.91%.
